Dicer inh: human Dicer pre-microRNA cleavage inhibition; AID 1347074; cat-ELCCA pre-miR-21 Dicer processing, chemiluminescence; active compounds read high; 47,000 tested, 6% active; z-score at 25 µM; Q9UPY3; in the data active = z-score above about 3, passing the limit was not always enough;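 note: plate controls were vehicle for no effect and no enzyme for full effect; higher signal means more uncleaved substrate so more Dicer inhibition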
Active calls of the source: *. Only a selection was taken, and hits are over-represented in it overall.

`CCOC(=O)Nc1nc2ccc(OC)cc2s1` gave Dicer inh 5.7.
For O=C(Nc1nc2n(n1)C(c1ccc(Cl)cc1)C=C(c1ccccc1)N2)c1cccs1 (stereo not given) the results were Dicer inh 1.6.
For CCc1ccccc1NNC(=O)CCc1ccccc1 the results were Dicer inh -0.71.
`COc1ccc(/C(O)=C2\C(=O)C(=O)N(CCCN3CCOCC3)C2c2ccc(OC)cc2)cc1` (stereo not given) gave Dicer inh 0.7.
Screening Cc1nn(-c2ccccc2)nc1CNS(=O)(=O)c1cccs1 returned Dicer inh 2.8.
Screening CCOc1ccccc1N1CCN(S(=O)(=O)c2ccc(Br)cc2)CC1 returned Dicer inh 1.2.
For Cc1ccc(O)c(C2=NN3C(C2)c2ccccc2OC3c2cccnc2)c1 (stereo not given) the results were Dicer inh 3.
For Cc1ccc(-c2nc(N)sc2-c2ccccc2)cc1 the results were Dicer inh 3.1*.
COc1ccccc1C1Oc2ccccc2C2CC(c3cccnc3)=NN21 (stereo not given) was read as Dicer inh 2.4.
For CN(C)c1ccc(/C=C/c2nc(-c3ccccc3O)n[nH]2)cc1 the results were Dicer inh 3.
For Cc1ccc(CN2C(=O)C(O)(CC(=O)c3cccs3)c3cc(Cl)ccc32)cc1 (stereo not given) the results were Dicer inh 1.4.
For CC(C)(C)c1ccc2c(c1)CN(c1cccc(C(=O)O)c1)CO2 the results were Dicer inh -0.89.
For COc1ccc(S(=O)(=O)Nc2ccc3oc(=O)sc3c2)cc1OC the results were Dicer inh 3.4*.
For COc1ccc(OCC(=O)N(Cc2cccs2)C2CCS(=O)(=O)C2)cc1 (stereo not given) the results were Dicer inh -0.03.
C=C(C)c1cccc(C(C)(C)NC(=O)Nc2ccccc2F)c1 was read as Dicer inh 1.5.
For Cc1cc(=O)[nH]n(-c2ccccc2)c1=O the results were Dicer inh 2.
Screening COc1ccc([N+](=O)[O-])c(SC(C)C(=O)O)n1 (stereo not given) returned Dicer inh 0.05.
`O=C(Nc1ccc(F)cc1F)C(=S)NC1CCCCC1` gave Dicer inh -0.8.
Cc1c(NC(=O)c2cc3ccccc3c(=O)s2)c(=O)n(-c2ccccc2)n1C was read as Dicer inh 0.44.
`O=C(Cn1c(-c2cncs2)nc2ccccc21)Nc1ccccc1Cl` gave Dicer inh 0.04.
`Cc1onc(-c2c(Cl)cccc2Cl)c1C(=O)Nc1ccc2[nH]cc(C#N)c2c1` gave Dicer inh 0.29.
For COC(OC)c1nc(SCC(=O)Nc2cccc(Cl)c2)ncc1C(=O)O the results were Dicer inh -2.1.
`CC(C)C1Oc2ccccc2C2CC(c3ccccc3O)=NN21` (stereo not given) gave Dicer inh 5.6*.
Screening CCOC(=O)c1cnc(-c2cccs2)nc1NNC(=O)c1ccc(Cl)cc1 returned Dicer inh -0.55.
`COc1ccccc1Nc1nc2nonc2nc1Nc1cccc(Br)c1` gave Dicer inh 1.6.
`COc1ccccc1-c1c(C)c(CC(C)C)nc(N)c1C#N` gave Dicer inh 0.37.
Screening Cc1nc2n(CC(=O)N3CCCC3)c3ccccc3n2n1 returned Dicer inh 2.1.
CCOC(=O)c1c(NC(=O)CN(CC)C2CCCCC2)sc2c1CCCC2 was read as Dicer inh 2.8.
`Cn1cnnc1SCc1ccc([N+](=O)[O-])cc1` gave Dicer inh 0.1.
For CCOc1ccc(/C(O)=C2\C(=O)C(=O)N(Cc3cccnc3)C2c2ccc(Br)cc2)cc1 (stereo not given) the results were Dicer inh 1.1.
For CNS(=O)(=O)c1cc(C(F)(F)F)ccc1Cl the results were Dicer inh -1.6.
O=C1C(=O)N(CCN2CCOCC2)C(c2cccs2)/C1=C(\O)c1ccccc1 (stereo not given) was read as Dicer inh 1.3.
CC1=C(C(=O)OCCc2ccccc2)C(c2ccsc2)C2=C(CCCC2=O)N1 (stereo not given) was read as Dicer inh 3.8*.
`Nc1ncnc2c1ncn2CCN1CCCCC1` gave Dicer inh -1.7.
For O=C(CC1(O)C(=O)Nc2ccccc21)c1cccc2ccccc12 (stereo not given) the results were Dicer inh 5.2*.
Screening Cc1ccc2c(c1)C(C)(c1ccccc1)CC(C)(C)N2C(=O)CSc1nncn1C (stereo not given) returned Dicer inh 5.6*.
Screening Cc1coc(C)c1C(=O)CC1(O)C(=O)N(Cc2ccccc2)c2ccc(Br)cc21 (stereo not given) returned Dicer inh 3.8*.
For CCOC(=O)C(NC(=O)c1cccc(Cl)c1)(Nc1ccccc1C(F)(F)F)C(F)(F)F (stereo not given) the results were Dicer inh -0.36.
CC1CCN(CC(O)Cn2ccc3ccccc32)CC1 (stereo not given) was read as Dicer inh -1.1.
S=c1[nH]c(=S)c2cc(Cl)ccc2[nH]1 was read as Dicer inh 2.7.
CC(NC(=O)OCC1c2ccccc2-c2ccccc21)C(=O)O (stereo not given) was read as Dicer inh -0.86.
`CC(C)C12CN3CC(C(C)C)(CN(C1)C3c1ccc(O)cc1O)C2=O` (stereo not given) gave Dicer inh 5.7*.
For Cc1cc2n(n1)C(c1ccc(O)cc1O)Nc1c(C)cccc1-2 (stereo not given) the results were Dicer inh 1.5.
Screening Nc1[nH]c(=S)[nH]c(=O)c1C(c1ccc(Cl)cc1Cl)c1c(N)[nH]c(=S)[nH]c1=O returned Dicer inh 3.4*.
For COc1ccc(C2C(C#N)=C(N)Oc3n[nH]c(-c4ccccc4)c32)cc1 (stereo not given) the results were Dicer inh -5.3.
COc1ccc(Nc2nc(N)nc(CN3CCOCC3)n2)cc1 was read as Dicer inh -0.21.
COc1ccc(OC)c(NC(=O)C(=O)NN)c1 was read as Dicer inh -1.4.
Screening CC(C)(C)NC(=S)N/N=C/C=N/NC(=S)NC(C)(C)C returned Dicer inh 4.3*.
For COc1ccc(OCC(O)CNC(=O)Nc2ccc(OCc3ccccc3)cc2)cc1 (stereo not given) the results were Dicer inh -0.86.
`Cc1ccc(S(=O)(=O)NC(=O)Nc2ccc(NC(=O)c3ccccc3O)cc2)cc1` gave Dicer inh 1.4.
Screening O=C(Nc1cc(C(F)(F)F)cc(C(F)(F)F)c1)C(=S)NCc1ccccc1 returned Dicer inh -0.6.
Cc1ccc2c(c1)C(=O)OC1(O)C3C4C=CC(C4)C3C(=O)N21 (stereo not given) was read as Dicer inh 1.9.
`CC(=O)c1cc2cc(Cl)cc(Cl)c2o1` gave Dicer inh 1.
Cc1ccc(C(=O)O)cc1-n1c(C)ccc1C was read as Dicer inh 0.45.
Screening Nc1ccc2nc(-c3ccc(Cl)cc3)[nH]c2c1 returned Dicer inh 2.
For C(=C\c1nc2ccccc2o1)/c1ccccc1 the results were Dicer inh -0.71.
`O=C(Oc1ccc(F)cc1Cl)c1cc2ccccc2s1` gave Dicer inh 0.94.
CC(C)(C)NC(=O)c1cc2nc3c(c(C(F)(F)F)n2n1)CCc1ccccc1-3 was read as Dicer inh 3.6*.
For CCNc1c2c(nc3ccccc13)CC(C)(C)CC2=O the results were Dicer inh 3*.
COc1cc(OC)c(C(F)(F)F)cc1NCN1C(=O)CCC1=O was read as Dicer inh 0.78.
Screening Brc1cccc(CSc2ncnc3nc[nH]c23)c1 returned Dicer inh -0.24.
Cc1ccc(Nc2ncnc3ccccc23)c(C)c1 was read as Dicer inh -0.49.
